Several values for one entry are separate records, joined by “and”; a condition that tells them apart may be missing. Identical values can stand only once. About 79,000 compounds went through this panel and 15% of them were active in at least one assay; those are over-represented in the sample as a whole. A number with no mark means an inactive call. Activity calls are given as the source filed them. Rule as the data show it: active = growth inhibition above about 70%; inactive = the rest.
Assay: NCI Yeast Anticancer Drug Screen. Data for the bub3 strain (AID 167)
Conditions: S. cerevisiae bub3 mutant strain, stronger effect = higher value; at 50.0 µM unless noted
Summary of the method: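 In this screen, a yeast mutant lacking normal mitotic checkpoint function is challenged with compound. Relative growth versus vehicle gives the inhibition value.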

SMILES	growth inhibition [%]
O=c1oc(-c2ccc([N+](=O)[O-])cc2Cl)nc2ccccc12	38.6
COc1ccc(C(=[N+]=[N-])c2ccc(OC)cc2)cc1	-10.1
O=C(CCl)Oc1ccc(C(=O)O)cc1	0.85
N/N=C1/CCN2CCCc3cccc1c32	-19.4
Cc1cc(Cl)ccc1OCC(=O)NCCO	2.8
CN(C)c1ccc(/C=C2\C(=O)/C(=C\c3ccc(N(C)C)cc3)c3ccccc32)cc1	1.05
COc1cccc(C(c2ccccc2)C(CC(=O)O)CC(=O)O)c1 (centres undefined)	-2.1
C=C(C)C(C(=O)OCC)C(=O)OCC	-21.8

Assay: NCI Yeast Anticancer Drug Screen. Data for the mlh1 rad18 strain (AID 175)
Conditions: S. cerevisiae mlh1 rad18 strain growth inhibition, stronger effect = higher value; at 50.0 µM unless noted
Summary of the method: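 Vehicle-treated cultures served as the reference for growth inhibition in a yeast strain carrying DNA damage repair alterations exposed to each compound.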

SMILES	growth inhibition
O=c1[nH]c(=O)n(C2CC(O)C(CO)O2)cc1OCCCc1ccccc1 (centres undefined)	-3.2%
CC(=O)Nc1ccc(NC(=O)NCCCCCCNC(=O)Nc2ccc(NC(C)=O)cc2)cc1	5.5%
Nc1nc2cc(F)ccc2o1	-15.2%
CCc1cccc(CC)c1NC(=O)OCCN(CC)CC	4.15%
O=c1oc2ccccc2cc1O	27.1%
Fc1ccc2c(c1)SC1Oc3ccccc3-c3c1c-2nn3-c1ccccc1 (centres undefined)	-2.6%
CCN(CC)c1c(C)c(-c2ccccc2)n[n+]([O-])c1-c1ccccc1	24.8%
Cc1ccc(N2CCC(O)C2)cc1 (centres undefined)	-25.9%
CC1COC(C)(C)P(=O)(c2ccccc2)C1 (centres undefined)	-27.4%
CCC(C(N)=O)c1ccccc1 (centres undefined)	-3.6%
N#Cc1c(C(F)(F)F)cc(-c2cccs2)nc1SC(C(=O)Nc1cc(C(F)(F)F)cc(C(F)(F)F)c1)c1ccccc1 (centres undefined)	10.4%
CCCCCCC(=O)C/C(=N/NC(N)=S)C(=O)NC1C2CC3CC(C2)CC1C3 (centres undefined)	-34.5%
Cc1ccc(S(=O)(=O)C2CC(=O)N(c3ccc(F)c(Cl)c3)C2=O)cc1 (centres undefined)	-11.7%
N#CCCCCCOCCOCCOCCOCCOCCCCCC#N	18.6%
CC12C(=C(C#N)C(=N)N1c1ccc(Cl)c(Cl)c1)C=C(O)CC2SCCS(=O)(=O)O (centres undefined)	10.8%
FC(F)(F)c1cc(NC(=S)SCc2ccc3c(c2)OCO3)ccc1Cl	84% (active)
O=c1nc2c(c(-c3ccc(F)cc3)[nH]1)COC/C2=C\c1ccc(F)cc1	33.2%
Cc1ccccc1NC(=O)C(=O)CC(=O)c1sc(-n2nc(-c3ccccc3)cc2-c2ccccc2)nc1C	-17.8%

SMILES	growth inhibition
CC(C)N(Cc1ccccc1)S(=O)(=O)c1n[nH]c(C(C)(C)C)n1	-0.75%
S=C(S)Nc1cccc2ccccc12	-16.2% and 14.3%
O=C(O)[C@H](Cc1ccccc1)N1C(=O)N[C@@H](Cc2ccccc2)C1=O	-2.7%
N#Cc1c(-c2ccc(Cl)cc2)c(-c2ccc(Cl)cc2)nn(CCOC(=O)CCC(=O)OCCn2nc(-c3ccc(Cl)cc3)c(-c3ccc(Cl)cc3)c(C#N)c2=O)c1=O	26.4%
O=c1c2c3c(sc2nc2n1N=C(c1ccc(Cl)cc1)CS2)CCCC3	-16.6%
COc1nc(NC2OC(CO)C(O)C(O)C2O)c(I)c(=O)[nH]1 (centres undefined)	21.8%
N#C/C(=C1/c2cc([N+](=O)[O-])ccc2-c2c1cc([N+](=O)[O-])cc2[N+](=O)[O-])N1CCCCC1	-13.7%
CCOC(=O)C(=O)Nc1c(C)cccc1C(C)(C)C	-7.05%
Cc1ccc(-c2nc3ccc(Cl)cc3[nH]2)cc1	42.1%
COc1ccc(C(OC(=O)Oc2ccccc2)c2ccccc2)cc1 (centres undefined)	7%
OCC[P+](c1ccccc1)(c1ccccc1)c1ccccc1	-11.3%
CCCCCCCCCCCCCCCC[N+](C)(C)CC#N	99.5% (active)
O=C(CSS(=O)(=O)O)Nc1ccccc1	-8.05%
COc1ccccc1CN1CCCN(Cc2ccccc2OC)C1c1ccc(N(C)C)cc1	49.2%
O=c1oc(-c2ccc([N+](=O)[O-])cc2Cl)nc2ccccc12	29.9%
COc1ccc(C(=[N+]=[N-])c2ccc(OC)cc2)cc1	4.75%
O=C(CCl)Oc1ccc(C(=O)O)cc1	-6.7%
N/N=C1/CCN2CCCc3cccc1c32	10.1%

Source: PubChem BioAssay (NCI)
